# Test results taken from patent US20240035010, “COMPOSITIONS COMPRISING A VARIANT POLYPEPTIDE AND USES THEREOF” (Arbor Biotechnologies, Inc., published 2024).
# T1: variant nuclease E154G/L38G/K221G combination (P14R, D32R, I61R, E311R, E154G, L38G, K221G)
# T1 chain: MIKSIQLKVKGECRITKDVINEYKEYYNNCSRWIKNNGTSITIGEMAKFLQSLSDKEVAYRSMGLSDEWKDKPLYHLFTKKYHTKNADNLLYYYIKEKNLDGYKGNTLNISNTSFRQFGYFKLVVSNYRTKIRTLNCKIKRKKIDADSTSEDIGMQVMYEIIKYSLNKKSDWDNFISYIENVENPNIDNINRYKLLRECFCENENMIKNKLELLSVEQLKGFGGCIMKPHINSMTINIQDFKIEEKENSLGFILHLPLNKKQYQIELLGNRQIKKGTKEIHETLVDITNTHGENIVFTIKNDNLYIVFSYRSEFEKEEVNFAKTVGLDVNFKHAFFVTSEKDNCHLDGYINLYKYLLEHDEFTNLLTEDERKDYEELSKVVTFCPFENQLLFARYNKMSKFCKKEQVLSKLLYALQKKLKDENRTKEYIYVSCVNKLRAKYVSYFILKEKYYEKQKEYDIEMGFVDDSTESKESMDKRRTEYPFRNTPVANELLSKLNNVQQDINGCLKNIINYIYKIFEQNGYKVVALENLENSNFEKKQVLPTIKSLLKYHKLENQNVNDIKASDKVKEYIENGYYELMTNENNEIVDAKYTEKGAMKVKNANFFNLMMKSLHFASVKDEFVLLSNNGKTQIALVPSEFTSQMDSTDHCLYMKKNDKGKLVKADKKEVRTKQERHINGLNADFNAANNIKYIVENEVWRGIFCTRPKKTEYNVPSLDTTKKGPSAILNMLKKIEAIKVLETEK
# B1: VEGFA crRNA ; VEGFA target (ssRNA ; dsDNA)
# RNA: CUUGUUGUAUAUGUCCUUUUAUAGGUAUUAAACAACUCCAGACCACCAAUGGGCAC
# DNA 1: TCCAGACCACCAATGGGCAC
# DNA 2: GTGCCCATTGGTGGTCTGGA
# B2: EMX1 crRNA ; EMX1 target (ssRNA ; dsDNA)
# RNA: CUUGUUGUAUAUGUCCUUUUAUAGGUAUUAAACAACCCGCCGCUUCCUGAGCCAUC
# DNA 1: CCGCCGCTTCCTGAGCCATC
# DNA 2: GATGGCTCAGGAAGCGGCGG
# B3: AAVS1 crRNA ; AAVS1 target (ssRNA ; dsDNA)
# RNA: CUUGUUGUAUAUGUCCUUUUAUAGGUAUUAAACAACUGAGAAUGGUGCGUCCUAGG
# DNA 1: TGAGAATGGTGCGTCCTAGG
# DNA 2: CCTAGGACGCACCATTCTCA
# Legend:
# Settings in all cases: tags: pcDNA3.1 expression
# [1] = target: T1, variant nuclease E154G/L38G/K221G …; experiment: cell_activity; PAM 5'-TTTA-3'
# Experimental: (§1) Approximately 16 hours prior to transfection, 25,000 HEK293T cells in DMEM/10% FBS+Pen/Strep (D10 media) were plated into each well of a 96-well plate. On the day of transfection, the cells were 70-90% confluent. For each well to be transfected, a mixture of Lipofectamine 2000™ and Opti-MEM™ was prepared and incubated at room temperature for 5 minutes (Solution 1). After incubation, the Lipofectamine 2000™:Opti-MEM™ mixture was added to a separate mixture containing nuclease plasmid, RNA guide plasmid, and Opti-MEM™ (Solution 2). In the case of negative controls, the RNA guide plasmid was not included in Solution 2. Solutions 1 and 2 were mixed by pipetting up and down, then incubated at room temperature for 25 minutes. Following incubation, the Solution 1 and 2 mixture was added dropwise to each well of a 96-well plate containing the cells. Approximately 72 hours post transfection, cells were trypsinized by adding TrypLE™ to the center of each well and incubating at 37° C. for approximately 5 minutes. D10 media was then added to each well and mixed to resuspend cells. The resuspended cells were centrifuged at 500 g for 10 minutes to obtain a pellet, and the supernatant was discarded. […]
# (§2) The percentage of NGS reads containing indels (% indels) were calculated. […]
# [2] = target: T1, variant nuclease E154G/L38G/K221G …; experiment: cell_activity; PAM 5'-ATTG-3'
# [3] = target: T1, variant nuclease E154G/L38G/K221G …; experiment: cell_activity; PAM 5'-TTTG-3'
# Experimental: as §1, §2
binder,measurement,setting,value
B1,indel activity,[1],0.06 fold of WT
B2,indel editing activity,[2],0.17 fold of WT
B3,indel activity,[3],0.19 fold of WT
